According to article PMC4336329 (PLoS ONE, 2015):
Screen size: about 310,000 compounds; about 14,000 (4.5%) showed an effect of 50% or more. The effect is printed as a negative number. This excerpt belongs to a sample that is enriched for strong results. Where a SMILES comes first, the peptide text is derived from it. [ ]: non-standard residue; d: D form. The star is where a group is joined. ξ: configuration not given here. Cbz = O=C(OCc1ccccc1)*; ξV = CC(C)C(N)C(=O)O

These molecules were tested against human ether-à-go-go-related gene (hERG) potassium channel (human, UniProt Q12809) (assay: primary screen, population patch clamp on CHO cells stably expressing hERG; higher = less effect of the substance).
Chain of human ether-à-go-go-related gene (hERG) potassium channel (Q12809 whole entry, looked up): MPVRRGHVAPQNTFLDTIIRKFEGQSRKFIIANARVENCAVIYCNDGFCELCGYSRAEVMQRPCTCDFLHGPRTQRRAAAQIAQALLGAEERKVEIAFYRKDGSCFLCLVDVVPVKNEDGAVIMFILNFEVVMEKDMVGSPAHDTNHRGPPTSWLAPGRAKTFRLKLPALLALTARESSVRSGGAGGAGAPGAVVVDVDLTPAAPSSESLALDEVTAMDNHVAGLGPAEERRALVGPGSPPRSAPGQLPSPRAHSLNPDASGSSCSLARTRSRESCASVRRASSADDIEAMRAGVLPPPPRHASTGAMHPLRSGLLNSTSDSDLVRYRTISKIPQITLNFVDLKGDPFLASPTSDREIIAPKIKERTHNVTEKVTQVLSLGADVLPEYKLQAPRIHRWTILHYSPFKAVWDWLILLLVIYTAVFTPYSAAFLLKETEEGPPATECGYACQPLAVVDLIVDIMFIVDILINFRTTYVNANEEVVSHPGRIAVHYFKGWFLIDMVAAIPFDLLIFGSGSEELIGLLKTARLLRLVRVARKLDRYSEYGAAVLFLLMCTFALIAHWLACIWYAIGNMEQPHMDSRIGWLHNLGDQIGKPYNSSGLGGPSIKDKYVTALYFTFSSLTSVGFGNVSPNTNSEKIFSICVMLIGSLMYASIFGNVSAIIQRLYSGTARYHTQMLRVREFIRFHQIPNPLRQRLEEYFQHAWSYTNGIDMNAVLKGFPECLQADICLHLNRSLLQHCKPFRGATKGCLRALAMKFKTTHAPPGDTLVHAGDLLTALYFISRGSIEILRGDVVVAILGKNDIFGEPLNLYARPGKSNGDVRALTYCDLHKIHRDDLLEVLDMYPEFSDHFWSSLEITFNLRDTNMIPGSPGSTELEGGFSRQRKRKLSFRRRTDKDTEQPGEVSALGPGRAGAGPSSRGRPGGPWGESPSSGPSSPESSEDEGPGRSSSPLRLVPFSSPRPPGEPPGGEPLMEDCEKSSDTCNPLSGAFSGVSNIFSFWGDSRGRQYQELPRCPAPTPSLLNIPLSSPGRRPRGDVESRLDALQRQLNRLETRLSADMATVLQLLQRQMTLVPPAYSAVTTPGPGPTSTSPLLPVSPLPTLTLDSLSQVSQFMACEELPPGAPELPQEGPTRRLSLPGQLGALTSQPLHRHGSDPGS
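Also: peak tail current of the secondary pulse compared with the same well before compound.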

| SMILES | hERG current change (%, negative = inhibition) at 10uM |
| --- | --- |
| Cc1ccc(-n2nc3c(=O)n(CCCC(=O)NCCN4CCN(C)CC4)nc(C)c3c2C)cc1 | 16.8% |
| CC(C)CCN1CCN(Cc2ccc(N3CCNC3=O)cc2)CC1CCO (stereo not drawn) | -20.1% |
| CCCCOC(=O)CSc1nnc(-c2cc(OC)c(OC)c(OC)c2)o1 | -11.9% |
| O=C(CNC(=S)N(CCCN1CCOCC1)Cc1cccs1)NC1CCCCCCC1 | -61.1% |
| Cc1ccc(S(=O)(=O)N2CCCCC2CCNC(=O)C(=O)NCCc2ccco2)cc1 (stereo not drawn) | -33.1% |
| COc1cccc(NC(=S)N2CCC(NC(=O)c3ccco3)CC2)c1 | -11% |
| CCn1cc(C(=O)N2CCN(c3ccccc3F)CC2)c(=O)c2ccc(C)nc21 | -5.94% |
| c1ccc2c(c1)CC(CN1CCNCC1)O2 (stereo not drawn) | -52.3% |
| O=C(c1ccccc1)N1CCN(C(=O)c2ccncc2)CC1 | 14.3% |
| Cc1ccc(C2NC(=O)c3c(sc4c3CCN(C)C4)N2)s1 (stereo not drawn) | -36.8% |
| Cc1ccc(CN2CCN(C(=O)c3ccco3)CC2)cc1 | -13.5% |
| O=C(c1ccccc1)N1CCN(c2ccccc2F)CC1 | 10.1% |
| CCCC[N+]12C3C[C@H](C4[C@H](O)[C@]5(C[C@@H]41)c1ccccc1N(C)[C@@H]35)[C@H](CC)[C@H]2O.[I-] (stereo partly drawn) | -56.4% |
| Cc1ccc(C(=O)N/C(=C\c2ccco2)C(=O)NCCCn2ccnc2)cc1 | -64.3% |
| CCn1c(SCC(=O)Nc2sc3c(c2C#N)CCCC3)nnc1-c1ccncc1 | -63.5% |
| COc1cc(CC(=O)N(C)CC(=O)Nc2cc(C)ccc2C)cc(OC)c1OC | 11% |
| Cc1ccc2c(c1)NC(=O)C(CC(=O)NCCCN1CCCC1)O2 (stereo not drawn) | 12.6% |
| N/C(=N\OC(=O)/C=C/c1ccccc1)c1ccncc1 | -52.3% |
| CC(=O)Nc1ccccc1C(=O)C(=O)Nc1cccc(C(=O)NCc2ccccc2)c1 | -32.6% |
| O=C(Nc1ccc2oc(-c3cccnc3)nc2c1)c1ccco1 | -33.2% |
| COc1ccc(OCC(=O)Nc2ccc3c(c2)n(C)c(=O)n3C)cc1 | -3.51% |
| CNCCc1c[nH]c2ccccc12 | 6.05% |
| C=CC[n+]1c(/C=C2\C=Cc3cc(C)ccc3N2CC)ccc2ccccc21.[Br-] | -83.5% |

| SMILES | hERG current change (%, negative = inhibition) at 10uM |
| --- | --- |
| O=C(CN(Cc1ccco1)C(=O)c1ccc(F)cc1F)Nc1ccccc1C(F)(F)F | -21.5% |
| N#Cc1sc2nc3c(c(-c4ccco4)c2c1N)CCCC3 | -3.21% |
| Cc1ccc(C(O)(C(=O)NNc2ccc3ccccc3[nH+]2)c2ccc(C)cc2)cc1.[Cl-] | 12.9% |
| COC(=O)CNC(=O)C(NC(=O)OCc1ccccc1)C(C)C (stereo not drawn) (Cbz-[ξV]-Gly-OMe) | 16.1% |
| Cc1c(NC(=O)/C=C/c2cn(-c3ccccc3)nc2-c2ccc(F)cc2)c(=O)n(-c2ccccc2)n1C | 7.47% |
| CCc1ccc(-c2cc(C)no2)cc1S(=O)(=O)N1CCN(c2ccccc2)CC1 | 3.41% |
| Cn1c(=O)c2c(nc(CN3CCN(C(=O)c4ccco4)CC3)n2CCCO)n(C)c1=O | -27.6% |
| Cc1cc(NC(=O)COc2c(C)cccc2C)no1 | 22.3% |
| CCOc1ccc(CNn2nnnc2N)cc1 | -6.35% |
| CCOC(=O)c1cc2c(=O)n3ccccc3nc2n(CCOC)c1=NC(=O)c1ccncc1 | -51.3% |
| COc1ccc(C(=O)NCCCN2CCOCC2)cc1 | -1.82% |
| O=C(c1ccc2c(Cl)c3c(nc2c1)CCCC3)N1CCC(N2CCCCC2)CC1 | -46% |
| CN(C)c1cc(N)c2c(n1)CCC2.O=C(O)c1cncc(O)c1 | -10.8% |
| CCN(CC)C(=O)Cn1cc(S(=O)(=O)CC(=O)Nc2ccc(C(N)=O)cc2)c2ccccc21 | 18.2% |
| COc1ccc(/C=C(\NC(=O)c2ccccc2)C(=O)OCC2CCCN3CCCCC23)cc1OC (stereo not drawn) | -40.7% |
| CN(C)C(=O)CSc1ccc(S(=O)(=O)N2CCOCC2)cn1 | 10.6% |
| CC(C)Cn1c(N)c(C=O)c(=O)n(C)c1=O | 26.4% |
| COCCNC(=S)Nc1ccc2nc(N3CCOCC3)cc(C)c2c1 | -0.507% |
| Cc1c(C)n(CC(O)CNCCO)c2ccccc12.O=C(O)C(=O)O (stereo not drawn) | 5.33% |
| CCOc1ccc(-c2cc(N)n(S(=O)(=O)c3ccc(OC)cc3)n2)cc1 | 10.7% |
| CN(CC(=O)Nc1ccc(F)c(F)c1F)C(=O)c1ccc(=O)[nH]c1 | 0.382% |
| CCc1ccc(NC(=O)C2CCCN(S(C)(=O)=O)C2)cc1 (stereo not drawn) | 21.3% |
| COc1ccc(CC(=O)NC(C)CCc2ccccc2)cc1 (stereo not drawn) | 5.43% |

| SMILES | hERG current change (%, negative = inhibition) at 10uM |
| --- | --- |
| CC(C)C[C@H]1CN=C(Nc2ccccc2)N1CCc1ccc(F)cc1 | -62.4% |
| CC(C)Cn1nc(C(=O)Nc2cccc(C(=O)NC3CC3)c2)c2ccccc2c1=O | -71.6% |
| Cc1ccc(-c2cnc(NCc3cc4c(cc3[N+](=O)[O-])OCO4)n2C)cc1C | -48.6% |
| Cc1ccccc1CNC(=O)CCC(=O)N1CCOc2ccc(Cl)cc21 | -24.2% |
| O=C(CN1CCN(C(=O)C2COc3ccccc3O2)CC1)Nc1ccccc1 (stereo not drawn) | -66.2% |
| CN1CCN(C(=O)CN(C)S(=O)(=O)c2cc(Cl)ccc2Cl)CC1 | 4.23% |
| O=C1CC(c2ccccc2)CC(O)=C1C=NCCN1CCNCC1 (stereo not drawn) | 9.28% |
| CCOCCCNC(=O)C(NC(=O)c1cnccn1)c1ccc(C)cc1 (stereo not drawn) | 30.4% |
| COc1ccccc1NC(=O)CCCN1C(=O)C2CC=CCC2C1=O (stereo not drawn) | 11.1% |
| O=C(CN1CCCCC1)N/N=C/c1ccc(Cl)cc1 | -66.9% |
| CCOCCCNC(=O)c1cc2c(-c3ccc(Cl)cc3)nn(C)c2s1 | 9.31% |
| CC1(C)CC(=O)C=C(Nc2cccc(F)c2)C1 | 17% |
| COc1cccc(CC2(CO)CCN(S(=O)(=O)c3ccc(OC)cc3OC)CC2)c1 | -10.7% |
| Cc1ccc(S(=O)(=O)N2CCN(C(=O)c3ccccc3Cc3ccccc3)CC2)c(C)c1 | 4.42% |
| CCC(c1nnnn1CCOC)N1CCN(Cc2ccccc2OC)CC1.Cl (stereo not drawn) | -6.05% |
| Cc1c(Cl)cccc1NC(=S)N1CCN(c2ccc([N+](=O)[O-])cn2)CC1 | 2.33% |
| OCC1(CCOc2ccccc2)CCN(Cc2ccc3c(c2)OCCO3)CC1 | -75.1% |
| NS(=O)(=O)c1ccc(CCNC(=O)/C=C/c2ccc([N+](=O)[O-])cc2)cc1 | -69.8% |
| O=C(NCc1ccc2c(c1)OCO2)c1ccc2c(c1)OCCO2 | 8.03% |
| O=c1[nH]c(CSc2nnc(COc3ccccc3)n2-c2ccccc2)nc2ccccc12 | -4.92% |
| O=C1NC(=O)N(c2ccccc2)C(=O)/C1=C\c1ccc2c3c(cccc13)CC2 | -20.4% |
| COCCNC(=S)N/N=C(\C)c1ccc(-n2ccnc2)cc1 | -66.2% |
| O=C(c1ccc(-n2c(SCc3cc(F)ccc3F)nc3ccccc3c2=O)cc1)N1CCOCC1 | 8.7% |

| SMILES | hERG current change (%, negative = inhibition) at 10uM |
| --- | --- |
| ON1C2CCCCC2N(O)C1c1ccccc1 (stereo not drawn) | 13.2% |
| Nc1c(C(=O)NCc2ccccc2)c2nc3ccccc3nc2n1-c1ccc2c(c1)OCO2 | 5.58% |
| Cc1cccc(C(=O)N/C(=C\c2ccco2)C(=O)N2CCCC2)c1 | -18.6% |
| Cc1nnc(NC(=O)CSc2nc3c(c(=O)n2C)SC(C)C3)s1 (stereo not drawn) | 4.1% |
| COc1cccc(C(=O)C2CCCN(Cc3cccc(-n4cccn4)c3)C2)c1 (stereo not drawn) | -64.5% |
| CC(=O)N(c1ccc2oc(=O)sc2c1)S(=O)(=O)c1cccc2cccnc12 | 5.98% |
| O=c1c2ccccc2nc2c3ccccc3c(NCCN3CCOCC3)nn12 | -72.2% |
| O=C(CN1CCN(c2ccc(O)cc2)CC1)NC(c1ccccc1)c1ccccc1 | -50.8% |
| CC1(C)Cc2c(cnn2-c2ccccc2)C(NC(=O)c2ccoc2)C1 (stereo not drawn) | -93.4% |
| Nc1ccc(C(=O)N2CCN(S(=O)(=O)c3ccc(Br)cc3)CC2)cc1[N+](=O)[O-] | -26.9% |
| CCOc1ccc(CCNC(=O)c2ccc(CS(=O)Cc3ccccc3Cl)o2)cc1 (stereo not drawn) | -19% |
| C=CCn1c(SCC(=O)Nc2cc(C)on2)nc2sc(C)c(C)c2c1=O | -0.759% |
| CC1C/C(=C/c2ccncc2)C(=O)/C(=C/c2ccncc2)C1 (stereo not drawn) | -41.9% |
| COc1ccc(C(=O)Nc2ccc(C(=O)N3CCCC3)cc2)cc1[N+](=O)[O-] | -33.2% |
| COC(=O)c1ccc(NC(=S)N2CCC(C(N)=O)CC2)cc1 | 12.2% |
| CCCCCn1c(SCC#N)nc2cc(C(=O)NCC3CCCO3)ccc2c1=O (stereo not drawn) | -52.7% |
| CC(=O)c1ccc(OCCNS(=O)(=O)c2ccc(-n3cnnn3)c(C)c2)cc1 | -2.88% |
| O=C1C2C3C=CC(C4CC34)C2C(=O)N1c1cc(Cl)ccn1 (stereo not drawn) | 2.55% |
| Cc1cccc(CN2CCN(Cc3cccc4nonc34)CC2CCO)n1 (stereo not drawn) | -24.1% |
| CCC(C)(C(=O)NC1CCCCC1)N(C(=O)CNC(=O)c1ccccc1)c1c(C)n(C)n(-c2ccccc2)c1=O (stereo not drawn) | 10.1% |
| COC(=O)c1cc(S(=O)(=O)NCC2CCN(CCc3cccs3)CC2)cn1C | -49.6% |
